Assay [1] can be described thus: NCI Yeast Anticancer Drug Screen. Data for the rad50 strain (AID 155).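 Also: 0% = growth of vehicle-only cultures of the same strain.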 As to conditions: S. cerevisiae rad50 strain growth inhibition, hits give high values. The method, boiled down: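 A DNA repair-deficient yeast mutant serves as the test organism; compound-induced growth inhibition is calculated against vehicle-treated cells.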
A short description of assay [2]: NCI Yeast Anticancer Drug Screen. Data for the mec2-1 strain (AID 157). To be noted: S. cerevisiae mec2-1 strain, hits give high values. The method, boiled down: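 Using mec2-1 yeast: add compound, measure growth, express inhibition versus vehicle-treated cultures.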
Assay [3] in a line: NCI Yeast Anticancer Drug Screen. Data for the sgs1 mgt1 strain (AID 161).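 Also: 0% = growth of cultures given vehicle only.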 To be noted: S. cerevisiae sgs1 mgt1 strain, hits give high values. Put shortly:
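Compounds are added to genetically altered yeast, and growth is compared with cultures given vehicle alone to give percent inhibition.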

Assay [4] can be described thus: NCI Yeast Anticancer Drug Screen. Data for the cln2 rad14 strain (AID 165).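 Also: 0% = growth equal to vehicle treated cultures.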 As to conditions: S. cerevisiae cln2 rad14 strain, hits give high values. Put shortly:
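Yeast strain cln2 rad14, bearing defects in cell cycle control and DNA repair, serves as the test system; values reflect growth inhibition compared with vehicle.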

Assay [5] can be described thus: NCI Yeast Anticancer Drug Screen. Data for the bub3 strain (AID 167). As to conditions: S. cerevisiae bub3 mutant strain, hits give high values. Put shortly:
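Inhibition values come from growth of compound-treated mutant yeast normalised to vehicle-treated controls.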

Assay [6] can be described thus: NCI Yeast Anticancer Drug Screen. Data for the mlh1 rad18 strain (AID 175). To be noted: S. cerevisiae mlh1 rad18 strain growth inhibition, hits give high values. The method, boiled down: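 Steps: expose repair-defective yeast to compound; measure growth; express inhibition against vehicle-treated controls.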
The mark [7] stands for this setting: at 5.0 µM (retest, dose inferred, filed as 0.5).
The mark [8] stands for this setting: at 50.0 µM (retest, dose inferred, filed as 5.0).

The panel holds about 79,000 compounds, 15% with a hit somewhere; the sample as a whole holds those more often. Unmarked numbers belong to inactive results. Active and inactive are the calls of the source. Rule as the data show it: active = growth inhibition above about 70%; inactive = the rest.

With `O=C1Nc2ccccc2/C1=C/c1ccc(Cl)c(Cl)c1`, the growth inhibition in assay [1] (setting [7]) is -1%; in assay [1] (setting [8]), 71% (active); in assay [1] (at 50.0 µM), 78.3% (active); in assay [2] (setting [7]), -8%; in assay [2] (setting [8]) it was 89% (active); in assay [2] (at 50.0 µM) it was 80.3% (active). For the same compound, the growth inhibition in assay [3] (setting [7]) is -4%; in assay [3] (setting [8]), 73% (active); in assay [3] (at 50.0 µM), 65.5%; in assay [4] (setting [7]), 20%; in assay [4] (setting [8]) it was 94% (active); in assay [4] (at 50.0 µM) it was 74.1% (active). Moreover, the growth inhibition in assay [5] (setting [7]) was -10%; in assay [5] (setting [8]), 94% (active); in assay [5] (at 50.0 µM), 74.7% (active); in assay [6] (setting [7]), 5%; in assay [6] (setting [8]), 89% (active); in assay [6] (at 50.0 µM) it was 78% (active).

`CCCCCCCCCCCCCCCC[N+](C)(CCO)Cc1cnc[nH]1` (configuration not stated): the growth inhibition in assay [1] (setting [7]) is 97% (active); in assay [1] (setting [8]), 98% (active); in assay [1] (at 50.0 µM), 90.2% (active); in assay [2] (setting [7]) it was 97% (active); in assay [2] (setting [8]), 99% (active); in assay [2] (at 50.0 µM) it was 87.4% (active). The growth inhibition in assay [3] (setting [7]) is 98% (active); in assay [3] (setting [8]), 99% (active); in assay [3] (at 50.0 µM), 90.8% (active); in assay [4] (setting [7]), 98% (active); in assay [4] (setting [8]) it was 99% (active); in assay [4] (at 50.0 µM) it was 86.8% (active). Besides, the growth inhibition is 99% (active) in assay [5] (setting [7]); 99% (active) in assay [5] (setting [8]); 88% (active) in assay [5] (at 50.0 µM); 94% (active) in assay [6] (setting [7]); 98% (active) in assay [6] (setting [8]); 88.6% (active) in assay [6] (at 50.0 µM).

As for `Cc1cc(I)cc(I)c1O`, the growth inhibition in assay [1] (setting [7]) is 8%; in assay [1] (setting [8]), 55%; in assay [1] (at 50.0 µM), 75.5% (active); in assay [2] (setting [7]), 2%; in assay [2] (setting [8]), 34%; in assay [2] (at 50.0 µM), 80.7% (active). Also, the growth inhibition was 7% in assay [3] (setting [7]); 33% in assay [3] (setting [8]); 55.3% in assay [3] (at 50.0 µM); 4% in assay [4] (setting [7]); 4% in assay [4] (setting [8]); -7.85% in assay [4] (at 50.0 µM). Besides, the growth inhibition in assay [5] (setting [7]) is 1%; in assay [5] (setting [8]), 33%; in assay [5] (at 50.0 µM) it was 67.3%; in assay [6] (setting [7]), 10%; in assay [6] (setting [8]) it was 62%; in assay [6] (at 50.0 µM), 86.3% (active).

Turning to `Cc1cc(N)c2ccccc2[n+]1CCCCCCCCCC[n+]1c(C)cc(N)c2ccccc21`, the growth inhibition in assay [1] (setting [7]) was 42%; in assay [1] (setting [8]) it was 98% (active); in assay [1] (at 50.0 µM), 89.3% (active); in assay [2] (setting [7]) it was 47%; in assay [2] (setting [8]), 95% (active); in assay [2] (at 50.0 µM), 92.8% (active). The growth inhibition is 98% (active) in assay [3] (setting [7]); 96% (active) in assay [3] (setting [8]); 92.3% (active) in assay [3] (at 50.0 µM); 90% (active) in assay [4] (setting [7]); 99% (active) in assay [4] (setting [8]); 91% (active) in assay [4] (at 50.0 µM). In addition, the growth inhibition was 97% (active) in assay [5] (setting [7]); 98% (active) in assay [5] (setting [8]); 91% (active) in assay [5] (at 50.0 µM); 51% in assay [6] (setting [7]); 97% (active) in assay [6] (setting [8]); 81.3% (active) in assay [6] (at 50.0 µM).

In the case of `c1coc(C2=Nc3cccc4cccc(c34)N2)c1`, the growth inhibition in assay [1] (setting [7]) is 6%; in assay [1] (setting [8]), 84% (active); in assay [1] (at 50.0 µM), 50.5%; in assay [2] (setting [7]), 5%; in assay [2] (setting [8]) it was 62%; in assay [2] (at 50.0 µM), 10.3%. Also, the growth inhibition is 36% in assay [3] (setting [7]); 81% (active) in assay [3] (setting [8]); 76.7% (active) in assay [3] (at 50.0 µM); 4% in assay [4] (setting [7]); 65% in assay [4] (setting [8]); 32.5% in assay [4] (at 50.0 µM). Besides, the growth inhibition in assay [5] (setting [7]) was 5%; in assay [5] (setting [8]), 94% (active); in assay [5] (at 50.0 µM) it was 36.4%; in assay [6] (setting [7]), -13%; in assay [6] (setting [8]), 96% (active); in assay [6] (at 50.0 µM) it was 54.6%.

For `N#C/C(=C\c1c(Cl)cccc1Cl)c1nc2ccccc2[nH]1`, the growth inhibition in assay [1] (setting [7]) is 38%; in assay [1] (setting [8]), 97% (active); in assay [1] (at 50.0 µM), 87.7% (active); in assay [2] (setting [7]) it was 22%; in assay [2] (setting [8]), 99% (active); in assay [2] (at 50.0 µM) it was 90.2% (active). The growth inhibition is 33% in assay [3] (setting [7]); 99% (active) in assay [3] (setting [8]); 90.6% (active) in assay [3] (at 50.0 µM); 23% in assay [4] (setting [7]); 98% (active) in assay [4] (setting [8]); 88.9% (active) in assay [4] (at 50.0 µM). Also, the growth inhibition is 35% in assay [5] (setting [7]); 98% (active) in assay [5] (setting [8]); 91.5% (active) in assay [5] (at 50.0 µM); 42% in assay [6] (setting [7]); 98% (active) in assay [6] (setting [8]); 88.8% (active) in assay [6] (at 50.0 µM).

On to `CN(C)CCC(/C=C/c1ccccc1)=N\Nc1ccc(Cl)cc1Cl`, for which the growth inhibition is 66% in assay [1] (setting [7]); 87% (active) in assay [1] (setting [8]); 99.5% (active) in assay [1] (at 50.0 µM); 32% in assay [2] (setting [7]); 94% (active) in assay [2] (setting [8]); 99.5% (active) in assay [2] (at 50.0 µM). In addition, the growth inhibition in assay [3] (setting [7]) was 47%; in assay [3] (setting [8]), 91% (active); in assay [3] (at 50.0 µM) it was 99.4% (active); in assay [4] (setting [7]), 66%; in assay [4] (setting [8]), 88% (active); in assay [4] (at 50.0 µM) it was 98.7% (active). Further, the growth inhibition in assay [5] (setting [7]) was 80% (active); in assay [5] (setting [8]) it was 90% (active); in assay [5] (at 50.0 µM) it was 98.8% (active); in assay [6] (setting [7]), 78% (active); in assay [6] (setting [8]), 91% (active); in assay [6] (at 50.0 µM), 99.5% (active).

Consider `CCCCCCCCCCCCCCSC(=NC)NC`, for which the growth inhibition in assay [1] (setting [7]) was 99% (active); in assay [1] (setting [8]), 99% (active); in assay [1] (at 50.0 µM), 99.5% (active); in assay [2] (setting [7]), 99% (active); in assay [2] (setting [8]), 99% (active); in assay [2] (at 50.0 µM) it was 99.8% (active). The growth inhibition in assay [3] (setting [7]) is 100% (active); in assay [3] (setting [8]), 99% (active); in assay [3] (at 50.0 µM) it was 99.5% (active); in assay [4] (setting [7]), 99% (active); in assay [4] (setting [8]) it was 99% (active); in assay [4] (at 50.0 µM), 98.9% (active). Also, the growth inhibition in assay [5] (setting [7]) is 99% (active); in assay [5] (setting [8]), 99% (active); in assay [5] (at 50.0 µM), 99.5% (active); in assay [6] (setting [7]) it was 98% (active); in assay [6] (setting [8]), 99% (active); in assay [6] (at 50.0 µM), 99.4% (active).

Consider `CCCCCC(=O)/C=C/c1ccc(C)cc1`, for which the growth inhibition is -155% in assay [1] (setting [7]); -162% in assay [1] (setting [8]); 82.6% (active) in assay [1] (at 50.0 µM); -47% in assay [2] (setting [7]); -59% in assay [2] (setting [8]); 56.9% in assay [2] (at 50.0 µM). Also, the growth inhibition in assay [3] (setting [7]) was -60%; in assay [3] (setting [8]), -65%; in assay [3] (at 50.0 µM) it was 83% (active); in assay [4] (setting [7]) it was -59%; in assay [4] (setting [8]) it was -80%; in assay [4] (at 50.0 µM), 75% (active). The growth inhibition is -59% in assay [5] (setting [7]); -57% in assay [5] (setting [8]); 61.8% in assay [5] (at 50.0 µM); -123% in assay [6] (setting [7]); -131% in assay [6] (setting [8]); 81.7% (active) in assay [6] (at 50.0 µM).

(Values after PubChem BioAssay (NCI).)
